Compound activity as filed in PubChem BioAssay.
NFkB transloc pot = enhances IL-1B driven NFkB nuclear translocation | HUVEC IL-1B NFkB p65 nuclear translocation imaging | activation, % at 2 µM | hit rate 0.3% among 94,000;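 active = activation above 40%, about the mean plus 3 SD, also judged a hit on visual image review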;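 note: percent activation is computed from the nuclear over cytoplasmic p65 intensity ratio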
VCAM1 TNFa inh = reduces TNF alpha induced VCAM1 expression in HUVEC; inhibition, % at 2 µM; AID 802; HUVEC TNFa-induced VCAM-1 immunofluorescence, high-content imaging; hit rate 0.48% among 95,000;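 active = inhibition above the batch mean plus 3 SD, with images confirmed as a hit by eye, cut at about 37% in these data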;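 note: 0% = TNF-stimulated DMSO wells and 100% = unstimulated control wells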
TNFa cytotox = toxic to HUVEC cells under TNF alpha stimulation | HUVEC TNFalpha-stimulated, Hoechst cell count, imaging | cell count reduction, % at 2 µM | hit rate 0.17% among 93,000;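 active = cell count reduction exceeding the screen mean by over 5 SD, scaled to untreated wells per plate, cut at about 78% in these data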;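 note: cells counted after 24 h of TNF alpha exposure following the 1 h pretreatment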
IL1B cytotox = toxic to HUVEC cells under IL-1B stimulation | cell count reduction, % at 2 µM | HUVEC cell count loss, Hoechst imaging, IL-1B stimulated | hit rate 0.41% among 94,000;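 active = cell count reduction more than 3 SD above the screen-wide mean, cut at about 70% in these data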;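 note: normalized per plate to untreated control cells as the no-loss baseline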
E-sel TNF inh = TNF alpha driven E-selectin expression inhibition | HUVEC TNFa-induced E-selectin immunofluorescence, high content | inhibition, % at 2 µM | hit rate 0.71% among 120,000 | AID 1246;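 active = inhibition above the batch mean plus 3 SD, and confirmed as a hit on visual image review, cut at about 43% in these data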;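 note: 0% = TNF-stimulated DMSO wells and 100% = unstimulated control wells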
NFkB transloc inh = blocks IL-1B driven NFkB nuclear translocation in HUVEC cells; HUVEC IL-1B NFkB p65 nuclear translocation imaging; inhibition, % at 2 µM; hit rate 0.43% among 94,000;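 active = inhibition above about 30% together with a positive call from visual inspection of the well image, limit read from the data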;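 note: nuclear over cytoplasmic p65 intensity ratio measured by imaging; 0% = IL-1B stimulated DMSO wells and 100% = unstimulated DMSO wells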
The depositor's hits bear a star; ? = inconclusive; . = no result given. Only some compounds are listed: those with a hit (about 1.6% of all), similar ones and a draw of the others.

SMILES | NFkB transloc pot | VCAM1 TNFa inh | TNFa cytotox | IL1B cytotox | E-sel TNF inh | NFkB transloc inh
O=C(O)CCC(=O)Nc1ccc(C(=O)N2CCCCC2)cc1 | 0.7 | 15.1 | -23.0 | 87.6* | -8.8 | -0.7
Cc1noc(C)c1S(=O)(=O)NCCCN1CCN(Cc2ccccc2)CC1 | 5.2 | -5.3 | 0.4 | 8.8 | 5.3 | -5.2
CC1SC(C)C(=O)N(CC(=O)NCc2ccc(F)cc2)C1=O (centres undefined) | . | . | . | . | 18.8 | .
CCc1ccc(-c2nc(CS(=O)CC(=O)NCc3cccnc3)c(C)o2)cc1 (centres undefined) | . | . | . | . | -2.5 | .
O=c1c2ccccc2c(C=NCc2ccccn2)c(O)n1-c1ccccc1Cl | . | . | . | . | -42.0 | .
O=C(NCc1ccco1)C1CC(=O)N(c2ccc(F)cc2)C1 (centres undefined) | -7.7 | 85.0* | -24.8 | 4.9 | -20.8 | 7.7
COc1ccc(S(=O)(=O)NCCc2csc(-c3cccnc3)n2)cc1 | 16.4 | 7.4 | -33.9 | 0.8 | -0.5 | -16.4
COc1ccc(Cl)cc1-c1nc(-c2ccc(NC(=O)c3cccs3)cc2)no1 | . | . | . | . | 2.6 | .
Cc1ccc(C(=O)C2CCN(CC(=O)Nc3nc(C)cs3)CC2)cc1 | -8.8 | 10.7 | -1.2 | -54.8 | -47.9 | 8.8
Cc1ccc(NC(=O)Nc2ccc3c(c2)N(C)C(=O)CS3)nc1 | 28.2 | 21.9 | 25.1 | 6.4 | 94.1* | -28.3
CCOC(=O)C1=C(CC)OC(N)=C(C#N)C1c1cc(OC)ccc1OC (centres undefined) | . | . | . | . | 94.5* | .
COc1ccc(-c2nc(CS(=O)CC(=O)NCc3cccnc3)c(C)o2)cc1 (centres undefined) | -7.4 | 18.5 | 82.2* | 27.6 | . | 7.4
C(=C\c1ccccc1)/CN1CCN(c2ncnc3c2oc2ccccc23)CC1 | 40.0* | -12.1 | -13.3 | -27.9 | . | -40.0
CC(C)N(CCc1ccncc1)C(=O)Nc1ccc(Cl)c(Cl)c1 | 43.1* | -38.5 | 14.7 | 6.8 | 16.2 | -43.1
O=C(NCCCCc1ccccc1)c1ccccc1Cl | . | . | . | . | -2.9 | .
COc1ccc(C(=O)OCCNC(=O)c2c(Cl)nc3ccccn23)cc1 | 14.6 | -25.1 | 9.3 | 5.5 | 60.3* | -14.6
COc1cccc(OC)c1C(=O)N1CCN(S(=O)(=O)c2ccc(C)cc2)CC1 | -32.3 | 12.4 | -12.9 | 8.8 | 17.1 | 32.3*
Cc1ccc(NC(=S)NC2CCCCC2)cc1S(=O)(=O)N(C)C | . | . | . | . | 5.0 | .
COc1cccc(/C=C/C(=O)NCc2cn3cc(Cl)ccc3n2)c1OC | . | . | . | . | -24.3 | .
Cc1ccsc1/C=N/NC(=O)Cc1cccn1C | . | . | . | . | 16.7 | .
C[n+]1cnc(-c2ccccc2)cc1-c1ccccc1 | . | . | . | . | -9.9 | .
C=CCc1cccc(C2Nc3ccccc3C(=O)N2O)c1O (centres undefined) | 6.9 | -0.7 | -20.5 | -19.6 | 62.1* | -6.9
Cc1noc(C)c1S(=O)(=O)NCCN1CCN(c2ccccc2)CC1 | -31.2 | -11.3 | 16.8 | 10.5 | 10.7 | 31.2*
Cc1nnc(SCC(=O)N2CC(=O)Nc3ccccc32)n1C | -0.3 | -5.9 | -6.3 | -91.2 | 64.0* | 0.3
OC1C[N+]2(CCCCC2)C1 | 16.9 | 16.2 | -3.3 | 92.1* | -22.8 | -16.9
SMILES | NFkB transloc pot | VCAM1 TNFa inh | TNFa cytotox | IL1B cytotox | E-sel TNF inh | NFkB transloc inh
Clc1ccc2nc(C3CCN(Cc4ccccc4)CC3)[nH]c2c1 | -6.8 | -7.5 | -27.8 | 1.0 | 18.7 | 6.8
Cc1cccc(-n2c(SCC(=O)NCc3ccco3)nc3ccccc3c2=O)c1 | 10.7 | 10.8 | -13.9 | -4.5 | . | -10.7
OCCCCNc1cccc2ccccc12 | -16.5 | 43.3* | -20.5 | -89.2 | . | 16.5
COC(=O)c1cc2ccsc2n1Cc1nc(-c2cccc(Cl)c2)oc1C | 1.6 | -3.3 | -16.7 | 10.9 | 82.1* | -1.6
O=C(NNC(=O)c1ccc([N+](=O)[O-])o1)c1ccccc1 | -1.9 | 11.7 | -25.9 | -19.3 | -22.0 | 1.9
O=C(CSc1nnc(Cc2cc(=O)[nH]c(=O)[nH]2)n1-c1ccccc1)NCC1CCCO1 (centres undefined) | -14.7 | 14.7 | -25.1 | 92.8* | 1.0 | 14.7
N#Cc1ccc(-c2cccnc2)nc1SCc1ccc(Cl)c(Cl)c1 | . | . | . | . | 67.1* | .
OCCCCCNc1ncnc2ccccc12 | 21.0 | 2.1 | -14.3 | -23.0 | -8.1 | -21.0
C=CCn1c(SCC(=O)OC)nc2sc3c(c2c1=O)CCN(C)C3 | 8.0 | 14.6 | 12.5 | -7.2 | -35.8 | -8.0
CC(=O)c1cc(C#N)c(SCc2ccc([N+](=O)[O-])cc2)nc1C | . | . | . | . | -35.9 | .
CCC(C(=O)OCC(=O)Nc1c(Cl)cccc1Cl)c1ccccc1 (centres undefined) | . | . | . | . | -22.9 | .
COc1ccc(C2C(C(=O)Nc3cccnc3)=C(C)Nc3nc(-c4cccs4)nn32)cc1 (centres undefined) | 2.8 | 17.0 | -31.0 | -1.2 | 100.0* | -2.8
CN(CCc1ccccn1)C(=O)CN(C)S(=O)(=O)c1ccc2c(c1)c(=O)n(C)c(=O)n2C | 41.3* | 1.3 | -18.2 | 3.3 | -13.0 | -41.3
O=C(Cc1cccs1)NCc1ccncc1 | -2.9 | -1.2 | -2.2 | -0.5 | 63.9* | 2.9
CCOc1ccc(CNC(=O)C2CCN(S(=O)(=O)CC)CC2)cc1OC | 23.9 | 20.4 | 7.5 | 93.9* | 12.8 | -23.9
CN1c2ccccc2C2(C)CCCC3=Cc4cc([N+](=O)[O-])cc([N+](=O)[O-])c4OC312 (centres undefined) | . | . | . | . | -6.5 | .
Cc1cccc(NC(=S)Nc2ccccn2)c1C | . | . | . | . | 62.1* | .
COc1ccc(Oc2ccc(/C=C/C(=O)c3ccc(O)cc3)cc2[N+](=O)[O-])cc1 | . | . | . | . | 18.1 | .
COc1ccccc1CNC(=O)COC(=O)CCC(=O)c1cccs1 | . | . | . | . | -9.4 | .
C=CCNC(=S)NNC(=O)c1ccc(Br)cc1 | . | . | . | . | 63.0* | .
CCCCC(=O)N(CCOC)c1nnc(-c2ccccc2C)s1 | . | . | . | . | 11.4 | .
Cc1nc2ccccc2n1-c1nc(-c2ccco2)cc(C(F)(F)F)n1 | . | . | . | . | 99.8* | .
COc1ccc(CN2C(=O)[C@@H]3C(c4ccc(F)cc4)=NO[C@@H]3C2=O)cc1 | -3.8 | 91.8* | . | 12.0 | -6.2 | 3.8
COCCCNC(=O)c1cn(C)c(=O)c2cc(OC)c(OC)cc12 | 3.3 | ? | 100.0* | 24.4 | . | -3.3
